Experiment [1] in a line: S16 Schwann cell viability assay (CellTiter-Glo assay) (AID 624031).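 Note: cellular ATP luminescence as a viability measure; plate controls were DMSO-treated cells for no effect and cell-free wells for full effect; nearly all actives have a fitted effect of over 70% in size.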 In a few lines:
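Native S16 Schwann cells (rat), serum-containing medium, overnight attachment then 24 h drug exposure at 37 °C/5% CO2. CellTiter-Glo ATP signal; normalized to cell-free and vehicle wells.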
(In general: Cellular ATP, detected with luciferase, serves as a proxy for viable cell number.)

For another experiment, the system named is ATS95. As to the kind of experiment: qHTS profiling for inhibitors of Plasmodium falciparum proliferation (AID 504749).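 For activity, negative = inhibition: 0% = DMSO vehicle and full inhibition = artemisinin control.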 Note: nearly all actives have a fitted effect of over 60% in size. Note: potency is the fitted concentration of half-maximal effect. The following applies: P. falciparum in erythrocytes, SYBR Green DNA, 72 h; series mostly up to 28.7 µM. Summed up:
(§1)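 Three-day growth assay of blood-stage parasites in erythrocytes (0.3% parasitemia, 2.5% hematocrit) at 37 C, 5% CO2, quantified by SYBR Green DNA staining after overnight detergent lysis.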

A further experiment concerns C2A. Described as above. The following applies: P. falciparum in erythrocytes, SYBR Green DNA, 72 h; series mostly up to 28.7 µM. Summed up:
as §1

The test system of the next experiment is CP194. The experiment is described as above. The following applies: P. falciparum in erythrocytes, SYBR Green DNA, 72 h; series mostly up to 28.7 µM. Summed up: as §1
Another experiment concerns CP201. The description is as above. The following applies: P. falciparum in erythrocytes, SYBR Green DNA, 72 h; series mostly up to 28.7 µM. Summed up: as §1
For the next experiment, the system named is CP211. Described as above. The settings on record: P. falciparum in erythrocytes, SYBR Green DNA, 72 h; series mostly up to 28.7 µM. In a few lines: as §1
A further experiment has as its system CP217. Described as above. The settings on record: P. falciparum in erythrocytes, SYBR Green DNA, 72 h; series mostly up to 28.7 µM. In a few lines:
as §1

The subject of the next experiment is CP237. The description is as above. The settings on record: P. falciparum in erythrocytes, SYBR Green DNA, 72 h; series mostly up to 28.7 µM. Summed up: as §1
In a further experiment the test system is CP252. Described as above. The following applies: P. falciparum in erythrocytes, SYBR Green DNA, 72 h; series mostly up to 28.7 µM. Summed up:
as §1

The next experiment has as its system CP286. Described as above. The settings on record: P. falciparum in erythrocytes, SYBR Green DNA, 72 h; series mostly up to 28.7 µM. In a few lines:
as §1

Another experiment has as its system CP291. The description is as above. The following applies: P. falciparum in erythrocytes, SYBR Green DNA, 72 h; series mostly up to 28.7 µM. In a few lines: as §1
In the next experiment the test system is CP315. Described as above. The following applies: P. falciparum in erythrocytes, SYBR Green DNA, 72 h; series mostly up to 28.7 µM. In a few lines:
as §1

Another experiment has as its system CP325. Described as above. The settings on record: P. falciparum in erythrocytes, SYBR Green DNA, 72 h; series mostly up to 28.7 µM. Summed up:
as §1

The test system of a further experiment is CP335. The experiment is described as above. The settings on record: P. falciparum in erythrocytes, SYBR Green DNA, 72 h; series mostly up to 28.7 µM. Summed up: as §1
Another experiment relates to ECU. The description is as above. The settings on record: P. falciparum in erythrocytes, SYBR Green DNA, 72 h; series mostly up to 28.7 µM. In a few lines: as §1
A further experiment has as its system GB4. The description is as above. The following applies: P. falciparum in erythrocytes, SYBR Green DNA, 72 h; series mostly up to 28.7 µM. Summed up: as §1
Another experiment has as its system SC27B. The experiment is described as above. The settings on record: P. falciparum in erythrocytes, SYBR Green DNA, 72 h; series mostly up to 28.7 µM. In a few lines:
as §1

The next experiment relates to TAB165. The description is as above. The settings on record: P. falciparum in erythrocytes, SYBR Green DNA, 72 h; series mostly up to 28.7 µM. Summed up:
as §1

Experiment [2] in a line: Stat Signaling Pathway (AID 446; active = well fitted curve in either direction with a large enough effect, not every such curve was filed as active;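 note: ME-180 cervical cancer cells given 40 pM IL-6 alongside compound; SIE-controlled beta-lactamase reporter measured as 460/530 nm FRET emission ratio; % is set by controls: 0 for no effect and ±100 for the full control effect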). The settings on record: ME-180 (cervical carcinoma) SIE beta-lactamase reporter, IL-6 stimulated, 5 h. In a few lines:
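IL-6/STAT signaling read in ME-180 cells via an SIE beta-lactamase reporter. Stimulus was 40 pM IL-6 (its AC50) for 5 hrs, so both activation and inhibition register.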

The subject of the next experiment is JCK. As to the kind of experiment: qHTS profiling for inhibitors of Plasmodium falciparum proliferation (AID 504749).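 For activity, negative = inhibition: 0% = DMSO vehicle and full inhibition = artemisinin control.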 Note: nearly all actives have a fitted effect of over 60% in size. Note: potency is the fitted concentration of half-maximal effect. The following applies: P. falciparum in erythrocytes, SYBR Green DNA, 72 h; series mostly up to 28.7 µM. In a few lines:
as §1
Background: In qHTS, concentration-response curves come from the screen itself.

The mark [3] stands for this setting: at 7.69 µM (top of the series) unless noted.

Inconclusive results are not listed. A number with no mark means an inactive call. The source made the active and inactive calls. Unless noted, calls come from the whole dose curve; as a rule, active = well fitted curve in the direction sought with a large enough effect; inconclusive = small, poorly fitted or top-dose-only effect, or another doubt; inactive = no such curve, though single readings can be large; an effect the other way counts as inactive or inconclusive.

As for `CO[C@H]1/C=C/O[C@@]2(C)Oc3c(C)c(O)c4c(O)c(c(/C=N\N5CCN(C6CCCC6)CC5)c(O)c4c3C2=O)NC(=O)/C(C)=C\C=C\[C@H](C)[C@H](O)[C@@H](C)[C@@H](O)[C@@H](C)[C@H](OC(C)=O)[C@@H]1C`, the result in experiment [1] was inactive. Also, the Potency in the experiment with ATS95 is 1.26 µM (active); in the experiment with C2A, 2.51 µM (active); with CP194 it was 4.26 µM (active); in the experiment with CP201, 5.36 µM (active); in the experiment with CP211, 4.26 µM (active); in the experiment with CP217, 1.41 µM (active). Moreover, the Potency was 0.224 µM (active) in the experiment on CP237; 1.41 µM (active) in the experiment on CP252; 2.24 µM (active) in the experiment with CP286; 4.26 µM (active) in the experiment with CP291; 4.78 µM (active) with CP315; 4.78 µM (active) in the experiment on CP325. Also, the Potency with CP335 is 1.35 µM (active); with ECU, 0.199 µM (active); in the experiment on GB4, 1.07 µM (active); with SC27B, 0.251 µM (active); with TAB165, 0.158 µM (active).
Take `CC(C)n1c(/C=C/[C@H](O)C[C@H](O)CC(=O)O)c(-c2ccc(F)cc2)c2ccccc21`: in experiment [1], the compound was classed as inactive.
Take `NCCC(=O)NCCc1cnc[nH]1`: the activity, negative = inhibition was 9.79% in experiment [2] (at 17.2 µM (top of the series)) and -27.3% in experiment [2] (at 38 µM (top of the series)).
As to `CN1C(=O)CCC1c1cccnc1` (stereo not drawn), in experiment [1], the compound was classed as inactive. Also, the Potency entry with CP194, in the experiment with CP201, in the experiment on CP211, in the experiment on CP291, in the experiment on CP315 and in the experiment on CP325 was “inactive” throughout. Besides, the Potency entry in the experiment with CP335, in the experiment with GB4 and in the experiment on JCK was “inactive” in each case.
As to `CN=C(N)NCCCC(N)C(=O)O` (stereo not drawn), in experiment [1], the call was inactive. Moreover, the Potency result in the experiment with CP194, with CP201, in the experiment on CP211, with CP291, with CP315 and in the experiment on CP325 was “inactive” throughout. The Potency entry with CP335, in the experiment with GB4 and with JCK was “inactive” in each case.
Turning to `CC(C)C[C@H]1C(=O)N2CCCC2[C@]2(O)O[C@](NC(=O)[C@@H]3C=C4c5cccc6[nH]c(Br)c(c56)C[C@H]4N(C)C3)(C(C)C)C(=O)N12` (stereo partly drawn), the compound was classed as inactive in [1]. Besides, the Potency was 5.01 µM (active) in the experiment with ATS95; 11.2 µM (active) with C2A; 13.5 µM (active) in the experiment with CP194; 13.5 µM (active) with CP201; 15.1 µM (active) in the experiment on CP211; 7.08 µM (active) in the experiment with CP217. In addition, the Potency was 2 µM (active) in the experiment with CP237; 7.08 µM (active) in the experiment on CP252; 3.55 µM (active) with CP286; 10.7 µM (active) with CP291; 9.53 µM (active) in the experiment with CP325; 3.79 µM (active) with CP335. The Potency in the experiment on ECU is 3.55 µM (active); with GB4, 6.01 µM (active); in the experiment with JCK it was 10 µM (active); with SC27B, 6.31 µM (active); in the experiment with TAB165, 2.82 µM (active).
Turning to `COc1cc2c(cc1OC)C(c1ccccc1)CN(C)CC2` (stereo not drawn), the result in [1] was inactive. Further, the Potency entry in the experiment with ATS95, with C2A, with CP194, in the experiment with CP201, with CP211 and in the experiment with CP217 was “inactive” each time. The Potency entry in the experiment on CP252, in the experiment on CP286, in the experiment with CP291, in the experiment with CP315, with CP325 and in the experiment on ECU was “inactive” throughout. Besides, the Potency result with JCK, in the experiment on SC27B and with TAB165 was “inactive” in each case. The Potency in the experiment with CP237 is 6.31 µM (active).
Turning to `CC(=O)NCCc1ccc(O)c(O)c1`, the activity, negative = inhibition in [2] (setting [3]) was 5.1% [at 38 µM].
As to `NCCCCNS(=O)(=O)c1cccc2c(Cl)cccc12`, in [2] (setting [3]), the activity, negative = inhibition was 3.48% [at 38 µM].
Turning to `CC(C)(C)[C@]1(O)CCN2CC3c4ccccc4CCc4cccc(c43)[C@@H]2C1` (stereo partly drawn), the Potency was 10 µM (active) in the experiment with ATS95; 11.2 µM (active) in the experiment with C2A; 8.91 µM (active) in the experiment on CP217; 11.2 µM (active) in the experiment with CP237; 10 µM (active) in the experiment with CP252; 8.91 µM (active) with CP286. Further, the Potency in the experiment on CP335 is 10.7 µM (active); in the experiment on ECU it was 14.1 µM (active); with GB4, 9.53 µM (active); in the experiment with SC27B, 7.94 µM (active); in the experiment on TAB165, 11.2 µM (active). Also, the Potency entry in the experiment with CP315 and with JCK was “inactive” in each case.
On to `CCSC(N)=Nc1ccc(C(F)(F)F)cc1`, for which the activity, negative = inhibition in [2] (setting [3]) is 13.4% [at 38 µM].
Same read-out and setting: under `COC(=O)c1c(-c2cc(OC)c(OC)c(OC)c2)c2ccc(OCc3ccccn3)cc2c(=O)n1-c1ccc(N)cc1` stands -8.64% [at 38 µM].
In the case of `COc1ccc(CCNC[C@@H](O)c2ccc(O)cc2)cc1OC`, the call in [1] was inactive. Moreover, the Potency entry in the experiment on ATS95, in the experiment with C2A, in the experiment with CP194, with CP201, in the experiment on CP211 and with CP217 was “inactive” each time. The Potency result in the experiment on CP237, with CP252, in the experiment with CP286, in the experiment on CP291, with CP315 and with CP325 was “inactive” each time. Further, the Potency entry in the experiment with CP335, with ECU, in the experiment with GB4, in the experiment with JCK, in the experiment on SC27B and in the experiment on TAB165 was “inactive” in each case.
With `N=C1Sc2ccccc2C2=NCCCN12`, the activity, negative = inhibition in experiment [2] (setting [3]) was -18.9% [at 38 µM].
Turning to `CN1C[C@H](C(=O)N[C@]2(C)O[C@@]3(O)C4CCCN4C(=O)[C@H](Cc4ccccc4)N3C2=O)C[C@@H]2c3cccc4[nH]cc(c34)C[C@H]21` (stereo partly drawn), the Potency in the experiment on ATS95 was 7.08 µM (active); in the experiment on C2A it was 8.91 µM (active); in the experiment on CP217, 6.31 µM (active); in the experiment with CP237, 1 µM (active); with CP252, 6.31 µM (active); in the experiment on CP286, 3.98 µM (active). The Potency in the experiment on ECU is 1.12 µM (active); with JCK, 10 µM (active); with SC27B it was 2.24 µM (active); with TAB165 it was 1.41 µM (active).

These data come from PubChem BioAssay (NCATS).
